Bioassay records (PubChem BioAssay)
PfM18AAP inh: PfM18AAP inhibitors, malaria aminopeptidase, primary screen, biochemical, QFRET, recombinant enzyme. inhibition, % at 7.35 µM. H-Glu-NHMec fluorogenic cleavage. 290,000 tested, 1.2% active;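 active means inhibition above the campaign mean inhibition over all tested compounds plus 3 SD, cut at about 28% in these data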;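 further: 0% = plate median of test compound wells and 100% = 2 mM ZnCl2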
Mot1-301 SUMO: yeast Mot1-301 growth rescue at high temperature, primary screen, SUMOylation pathway inhibitor project, S. cerevisiae, ATP luminescence, 38.5C | S. cerevisiae Mot1-301 growth rescue; percent above DMSO median, 100 means doubled | growth rescue, % at 18.8 µM | 320,000 tested, 1% active | AID 2716, 2010;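 active means every valid replicate shows activation above 250% relative to neutral control wells; inactive means the rest, any valid replicate at or below 250%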;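 further: OY570 slx delta 5 strain wells were the positive control but not used for scaling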
ALR inh: inhibitors of human ALR sulfhydryl oxidase, primary screen, biochemical, H2O2 detection, HRP-luminol luminescence, single point; purified ALR, DTT oxidation; inhibition, % (test concentration not listed); 290,000 tested, 3.8% active;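 active means mean replicate inhibition above about 79%, with every replicate also reaching it, limit read from the data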
Target sequence (P55789 whole entry, looked up): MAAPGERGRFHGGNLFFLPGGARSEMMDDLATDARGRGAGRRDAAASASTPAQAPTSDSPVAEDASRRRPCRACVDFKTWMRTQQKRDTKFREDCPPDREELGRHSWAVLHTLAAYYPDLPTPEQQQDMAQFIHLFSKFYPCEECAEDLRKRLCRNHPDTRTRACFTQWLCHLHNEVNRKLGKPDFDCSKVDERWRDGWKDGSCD
HIF act: HIF pathway transcriptional activators, primary screen, cell-based, U2OS HRE-luciferase, luminescence. U2OS HRE-luciferase reporter; normalized: DMSO 0%, desferrioxamine 100%. AID 1910, 2009. 300,000 tested, 0.32% active. activation, % at 7.5 µM (by protocol);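 active means mean activation of at least 10% of the iron chelator positive control signal, with at least half of replicates also reaching 10%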
Numbers without * were called inactive; x = no result given; + = active, no number. Rows were chosen to be rich in hits. Some 5.3% of all compounds tested hit in one or more screens of this group.

SMILES | PfM18AAP inh | Mot1-301 SUMO | ALR inh | HIF act
Cc1cccc(NC(=S)NN2CCN(C)CC2)c1C | -25 | -1 | 6 | 0
COc1cc(NC(=O)SC2=NCCS2)cc(OC)c1 | 3 | x | x | x
CC(Oc1ccc(Br)cc1)C(=O)NC1CCN(Cc2ccccc2)CC1 (configuration not stated) | x | 41 | -6 | 0
CCOc1cc(/C=N/NC(=O)C(C)Sc2ccccc2)ccc1O (configuration not stated) | 5 | x | 99* | 0
COc1ccccc1-n1c(CCC(=O)O)ccc1-c1ccccc1 | 16 | -16 | 90* | 1
O=C(O)COCc1nc2ccccc2s1 | 30* | 17 | -8 | 0
CCC(=O)Nc1ccc2c(c1)ncn2CCc1ccccc1 | -1 | 0 | -6 | -7
COc1cc(/C=N/NC(=O)CCC(=O)Nc2ccc(F)cc2)ccc1O | 4 | -4 | 38 | 0
COc1ccc(S(=O)(=O)Nc2cccc3c2O[C@H](CN(C)S(=O)(=O)c2cccs2)[C@@H](C)CN([C@H](C)CO)C3=O)cc1 | x | 4 | 2 | x
CCOC(=O)C1CCCN(C(=O)c2ccc3ncsc3c2)C1 (configuration not stated) | x | 7 | 96* | x
O=C(CN1C(=O)c2ccccc2S1(=O)=O)Nc1ccc([N+](=O)[O-])cc1 | x | -3 | 5 | x
Cc1cccc(Nc2nc(N)nc(CN3CCN(c4ccccc4)CC3)n2)c1 | 2 | 15 | 80* | -1
CC(=O)Nc1ccc(NS(=O)(=O)c2ccccc2)cc1 | 6 | x | -8 | 0
CC(C)(C)c1ccc(C(=O)N2CCN(c3ccc(N4CCOCC4)nn3)CC2)cc1 | x | x | x | 0
CC(Cc1ccccc1)C(=O)N(C)Cc1cccnc1 (configuration not stated) | 6 | -2 | 4 | -1
CCOC(=O)C1=C(C)N(CCCC(=O)O)C(=O)NC1c1cccs1 (configuration not stated) | x | 66 | 0 | 0
O=C(CN1CCOc2ccccc21)NC1CCCCCCC1 | 3 | -6 | 99* | 0
O=C1CCn2nc(-c3ccc(Cl)cc3)cc2N1 | -2 | 605* | -4 | 3
CC(=O)Nc1ccc(OCC(O)CN2CCN(c3ccc(C)c(Cl)c3)CC2)cc1 (configuration not stated) | 8 | 21 | 98* | x
CCN(CC)CCCNC(=O)CCC(=O)Nc1ccc2nc(N3CCCCC3)cc(C)c2c1 | 3 | 889* | x | 0
Cc1ccc(NC(=O)CSCC(=O)NC2=NCCS2)cc1 | x | 5 | 98* | x
COc1ccc(C(=O)CSc2nccn2C)cc1 | 0 | 5 | 99* | 3
CC1CN(c2nc(Nc3ccccc3F)nc(N)c2[N+](=O)[O-])CC(C)O1 (configuration not stated) | 0 | -13 | -17 | -1
COc1ccc(/C=C2\Oc3cc(OCC(=O)N4CCC(C(=O)O)CC4)ccc3C2=O)c(OC)c1OC | 1 | -9 | 91* | 0
CCOC(=O)c1cc2c(=O)n3cccc(C)c3nc2n(Cc2ccco2)c1=NC(=O)c1ccccc1 | 3 | -13 | 89* | 0
SMILES | PfM18AAP inh | Mot1-301 SUMO | ALR inh | HIF act
Cc1ccc(-c2nc(CS(=O)CC(=O)NCCN3CCCCC3C)c(C)o2)cc1 (configuration not stated) | -3 | 27 | 98* | 0
CCOc1ccccc1NS(=O)(=O)c1ccc2c(c1)N(C)CCO2 | 0 | 3 | 0 | -1
C=CCn1c(SCC(=O)Nc2cccc3ccccc23)nc(O)c(CC)c1=O | 13 | 7 | 98* | 0
C/C(=N\Nc1nccnc1Cl)c1ccc(O)cc1 | 6 | -3 | 93* | 2
Cc1cc(N)ccc1N=Nc1c(C)n(C)n(-c2ccccc2)c1=O | 2 | 19 | 99* | 1
CCCCn1c(SCC(=O)N2CCCC2)nc2c1c(=O)n(C)c(=O)n2C | -15 | 705 | -8 | 0
O=C(NN=C1CCCC1)c1ccc(Br)cc1 | 4 | -4 | -2 | 0
O=C(Cc1ccccc1F)NNC(=O)c1cccs1 | x | -7 | -1 | x
Cc1csc(NC(=O)CSc2ncnc3c2cnn3-c2ccccc2Cl)n1 | -5 | x | 99* | 0
O=C(/C=C/c1ccco1)N(Cc1ccc(Cl)cc1)C1CCS(=O)(=O)C1 (configuration not stated) | -9 | -13 | -2 | 0
O=C(CCN1C(=O)/C(=C/c2ccccc2Cl)SC1=S)NCCCN1CCOCC1 | 24 | 21 | -10 | 0
COc1ccc(C(=O)Nc2ccc(NC(=O)c3ccccc3)cc2)cc1S(=O)(=O)N1CCOCC1 | -2 | 26 | -8 | 0
